Results as given in PubChem BioAssay (Tox21).
Records with an inconclusive call do not appear. Active and inactive are the calls of the source. Unless noted, calls follow the shape of the dose curve; as a rule, active = well fitted curve in the direction sought with a large enough effect in the repeat runs; inconclusive = weak or mixed curves; inactive = no such curve, though single readings can be large; an effect the other way counts as inactive or inconclusive.

Key:
[1] = qHTS assay to identify small molecule antagonists of the estrogen receptor alpha (ER-alpha) signaling pathway using the BG1 cell line in the presence of 0.1 nM 17-beta-estradiol - cell viability counter screen (AID 1259241); also: nearly all actives have a fitted effect of over 40% in size
In short: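 Cytotoxicity counter-screen: live-cell protease activity measured by fluorescence (30 min reagent step) in the same wells. Cells were VM7Luc4E2 with endogenous ER-alpha and ERE-driven luciferase, treated 22 hr at 37C alongside 0.1 nM 17beta-estradiol final.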

[2] = qHTS assay to identify small molecule antagonists of the androgen receptor (AR) signaling pathway using the MDA cell line in the presence of 0.5 nM R1881 - cell viability counter screen (AID 1259242); also: nearly all actives have a fitted effect of over 45% in size
In short: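 qHTS format. MDA-kb2 (MMTV-luc, AR/GR responsive) + cpd + 0.5 nM R1881 final, 16 hr 37C/0% CO2 → CellTiter-Fluor 30 min → fluorescence intensity.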

[3] = target: Estrogen receptor (Homo sapiens) (UniProt P03372); experiment: qHTS assay to identify small molecule antagonists of the estrogen receptor alpha (ER-alpha) signaling pathway using the BG1 cell line in the presence of 0.1 nM 17-beta-estradiol (AID 1259244); also: nearly all actives have a fitted effect of over 50% in size
In short: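 Reporter is a stably transfected luciferase under four estrogen responsive elements in VM7Luc4E2 cells expressing native full-length ER-alpha; inhibition of 0.1 nM (final) 17beta-estradiol-driven signal over 22 h is read by luminescence.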

[4] = qHTS assay to identify small molecule phospholipidosis (PLD) inducers (AID 1259344; active = well fitted curve in the direction sought with a large enough effect; an effect the other way counts as inactive or inconclusive)
In short: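 Phospholipid accumulation was scored by imaging: fixed, Hoechst-counterstained HepG2 cells stained with LipidTOX Red after 24 h compound exposure at 37 C. Read-outs were pit count and pit intensity per well or per cell, with amiodarone and DMSO controls.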

[5] = qHTS assay to identify small molecule HDAC inhibitors (AID 1259364);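 also: wild-type HCT-116 cells with endogenous class I/II HDAC activity; top concentration of the series differs between compounds; nearly all actives have a fitted effect of over 45% in size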
In short: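 Quantitative high-throughput format: overnight-seeded HCT-116 cells got compounds for 2 hr at 37C; HDAC-Glo I/II reagent added, 30 min RT, luminescence measured.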

[6] = qHTS assay to identify small molecule agonists of the sonic hedgehog signaling (Shh) pathway - cell viability counter screen (AID 1259366); also: nearly all actives have a fitted effect of over 50% in size
In short: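 Cytotoxicity counter screen: CellTiter-Fluor reagent added after 23 h compound exposure, then 1 h at 37C and fluorescence read. Cells were 3T3 Gli1-Luc, seeded 2,000 per well and dosed 4 h post-plating.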

[7] = qHTS assay to identify small molecule antagonists of the sonic hedgehog signaling (Shh) pathway - cell viability counter screen (AID 1259367); also: nearly all actives have a fitted effect of over 55% in size
In short: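 Viability was read by CellTiter-Fluor fluorescence in the same wells, reagent added 23 hr into compound treatment and incubated 1 hr at 37C. The 3T3 Gli1-Luc reporter cells (2,000/well) received conditioned medium after compound and ran 24 hr.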

[8] = qHTS assay to identify small molecule agonists of the sonic hedgehog signaling (Shh) pathway (AID 1259368; calls by dose curve;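 also: NIH/3T3-derived 3T3Gli1-Luc cells carrying a stable Gli1-driven firefly luciferase reporter; series mostly up to about 92 µM; nearly all actives have a fitted effect of over 15% in size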)
In short: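 Quantitative high-throughput format using a Gli1-driven firefly luciferase reporter line derived from NIH/3T3 cells. After a 24 hr compound treatment at 37 C and 5% CO2, luminescence reported Gli1 response element activity.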

[9] = qHTS assay to identify small molecule antagonists of the sonic hedgehog signaling (Shh) pathway (AID 1259369; calls by dose curve; also: nearly all actives have a fitted effect of over 45% in size)
In short: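 Stable Gli1-Luc reporter NIH/3T3 clone; quantitative HTS in stimulated mode with conditioned medium. Luminescence measured after 24hr compound treatment at 37 C.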

[10] = qHTS assay to identify small molecule agonists of the androgen receptor (AR) signaling pathway in the presence of an antagonist - cell viability counter screen (AID 1259379);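 also: MDA-kb2 human breast cancer cells carrying an MMTV luciferase reporter; series mostly up to about 92 µM; nearly all actives have a fitted effect of over 25% in size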
In short: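 Nilutamide-containing (3.0uM final) MDA-kb2 cultures, 3,000 cells/well, were treated with compounds across 15 concentrations. After 16 hr at 37C with no CO2, cell viability was determined by CellTiter-Fluor fluorescence in the luciferase assay wells.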

[11] = qHTS assay to identify small molecule agonists of the estrogen receptor beta (ER-beta) signaling pathway - cell viability counter screen (AID 1259380); also: nearly all actives have a fitted effect of over 30% in size
In short: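 Steps: plate ER-beta-UAS-bla HEK293T cells, rest 6 hr; add compounds in DMSO; incubate 16 hr at 37C, 5% CO2; add FRET substrate 2 hr; add CellTiter-Glo, wait 30 min at room temperature; read luminescence.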

[12] = qHTS assay to identify small molecule antagonists of the estrogen receptor beta (ER-beta) signaling pathway - cell viability counter screen (AID 1259382);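 also: HEK293T cells carrying ER-beta-UAS-bla reporter stimulated with estradiol; series mostly up to about 92 µM; nearly all actives have a fitted effect of over 55% in size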
In short: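 Viability is scored by CellTiter-Glo luminescence (30 min, room temperature) in ER-beta-UAS-bla HEK293T wells already read for reporter fluorescence. Compound exposure lasts 16 hr at 37C alongside 1nM 17-beta-estradiol in charcoal-stripped serum medium.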

[13] = target: Estrogen receptor (Homo sapiens) (UniProt P03372); experiment: qHTS assay to identify small molecule agonists of the estrogen receptor alpha (ER-alpha) signaling pathway in the presence of an antagonist (AID 1259383; calls by dose curve; also: top concentration of the series differs between compounds; nearly all actives have a fitted effect of over 15% in size)
In short: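 Readout was ERE-driven luciferase luminescence in VM7Luc4E2 cells, which express full-length ER-alpha endogenously. Compounds were tested at 15 concentrations for 22hr alongside 10.0nM ICI-182,780 (final concentration).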

[14] = qHTS assay to identify small molecule agonists or antagonists of the thyroid stimulating hormone receptor (TSHR) signaling pathway - wild type cell line counter screen (AID 1259384; calls by dose curve)
In short: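 Counter screen in untransfected Hek293: compounds (15-point titration, triplicate) plus phosphodiesterase inhibitor Ro20-1724 added after 18 h plating; 30 min RT. Intracellular cAMP via competitive d2/cryptate immunoassay, 1 h incubation.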

[15] = target: Thyrotropin receptor (Homo sapiens) (UniProt P16473); experiment: qHTS assay to identify small molecule antagonists of the thyroid stimulating hormone receptor (TSHR) signaling pathway (AID 1259385; calls by dose curve; also: nearly all actives have a fitted effect of over 20% in size)
In short: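 Antagonist mode: compound-treated TSHR-expressing HEK293 cells were stimulated with 1.5 ng/mL TSH (final) in presence of Ro20-1724 for 30 min at RT. HTRF cAMP detection after 1 h; each compound tested at 15 concentrations, triplicate.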

[16] = qHTS assay to identify small molecule agonists of the estrogen receptor alpha (ER-alpha) signaling pathway in the presence of an antagonist - cell viability counter screen (AID 1259386);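 also: series mostly up to about 92 µM; cells exposed to compounds for 22 h at 37 °C before the viability read; nearly all actives have a fitted effect of over 30% in size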
In short: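 In this counter screen, compound effects on VM7Luc4E2 viability were tested in the presence of the antagonist ICI-182,780 at 10.0nM final. Compounds were dosed at 15 concentrations, exposure lasted 22hr, and the CellTiter-Fluor signal was read.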

[17] = qHTS assay to identify small molecule HDAC inhibitors - cell viability counter screen (AID 1259365); also: series mostly up to about 92 µM; nearly all actives have a fitted effect of over 50% in size
In short: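 CellTiter-Glo luminescence (30 min, room temperature) reported viability after a 2 h compound exposure at 37 C. Cells: wild-type HCT-116, 1,500 per well, seeded the night before.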

[18] = target: Estrogen receptor beta (Homo sapiens) (UniProt Q92731); experiment: qHTS assay to identify small molecule agonists of the estrogen receptor beta (ER-beta) signaling pathway (AID 1259377; active = well fitted activation curve with a large enough effect in the signal ratio in the repeat runs, not every such curve was filed as active; the % refers to the signal ratio)
In short: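 Ratiometric beta-lactamase FRET read-out came after 2 h substrate loading at room temperature. It followed 16 h compound treatment at 37C of GripTite HEK293T cells carrying a UAS-bla reporter, plated in 2% charcoal-stripped FBS medium.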

[19] = target: Estrogen receptor beta (Homo sapiens) (UniProt Q92731); experiment: qHTS assay to identify small molecule antagonists of the estrogen receptor beta (ER-beta) signaling pathway (AID 1259378; active = well fitted inhibition curve with a large enough effect in the signal ratio in the repeat runs, not every such curve was filed as active; the % refers to the signal ratio)
In short: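 Antagonist mode: compounds added to beta-lactamase reporter HEK293T ER-beta-UAS cells stimulated with E2 (1nM final), 16 hr at 37C. LiveBLAzer B/G FRET substrate, 2 hours room temperature, fluorescence read-out.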

[20] = target: Androgen receptor (Homo sapiens) (UniProt P10275); experiment: qHTS assay to identify small molecule antagonists of the androgen receptor (AR) signaling pathway using the MDA cell line in the presence of 0.5 nM R1881 (AID 1259243); also: nearly all actives have a fitted effect of over 50% in size
In short: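 Antagonist mode quantitative HTS in MDA-kb2 MMTV-luciferase cells, agonist R1881 at 0.5 nM final, 16 hr exposure at 37C and 0% CO2, luminescent detection.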

Measured: Potency

Androgen receptor (Homo sapiens), sequence (P10275 whole entry, looked up): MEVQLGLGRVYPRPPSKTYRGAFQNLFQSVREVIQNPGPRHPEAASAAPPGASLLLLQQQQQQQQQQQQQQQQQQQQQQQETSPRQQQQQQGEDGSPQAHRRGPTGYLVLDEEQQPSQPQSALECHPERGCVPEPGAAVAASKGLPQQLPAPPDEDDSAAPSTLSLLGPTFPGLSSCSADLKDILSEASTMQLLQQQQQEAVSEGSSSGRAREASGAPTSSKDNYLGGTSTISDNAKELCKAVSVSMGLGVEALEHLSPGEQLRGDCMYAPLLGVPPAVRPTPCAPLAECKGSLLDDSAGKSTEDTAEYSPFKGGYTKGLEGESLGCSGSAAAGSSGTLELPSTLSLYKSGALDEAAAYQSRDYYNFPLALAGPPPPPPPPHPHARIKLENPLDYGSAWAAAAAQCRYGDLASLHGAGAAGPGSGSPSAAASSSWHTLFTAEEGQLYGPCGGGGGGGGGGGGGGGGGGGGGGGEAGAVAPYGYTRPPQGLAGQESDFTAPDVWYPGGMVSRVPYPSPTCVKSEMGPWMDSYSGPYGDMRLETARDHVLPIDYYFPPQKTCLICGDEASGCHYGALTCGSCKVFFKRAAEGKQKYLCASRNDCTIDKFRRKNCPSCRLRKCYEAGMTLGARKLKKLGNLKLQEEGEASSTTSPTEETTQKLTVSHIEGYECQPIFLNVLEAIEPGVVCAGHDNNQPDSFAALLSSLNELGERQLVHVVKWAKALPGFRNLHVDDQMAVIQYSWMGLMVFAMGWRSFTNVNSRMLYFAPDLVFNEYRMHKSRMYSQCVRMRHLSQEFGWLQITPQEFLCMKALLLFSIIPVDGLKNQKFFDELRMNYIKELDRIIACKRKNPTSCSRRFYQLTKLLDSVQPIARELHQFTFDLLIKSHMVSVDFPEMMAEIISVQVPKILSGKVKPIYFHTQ
Estrogen receptor beta (Homo sapiens), sequence (Q92731 whole entry, looked up): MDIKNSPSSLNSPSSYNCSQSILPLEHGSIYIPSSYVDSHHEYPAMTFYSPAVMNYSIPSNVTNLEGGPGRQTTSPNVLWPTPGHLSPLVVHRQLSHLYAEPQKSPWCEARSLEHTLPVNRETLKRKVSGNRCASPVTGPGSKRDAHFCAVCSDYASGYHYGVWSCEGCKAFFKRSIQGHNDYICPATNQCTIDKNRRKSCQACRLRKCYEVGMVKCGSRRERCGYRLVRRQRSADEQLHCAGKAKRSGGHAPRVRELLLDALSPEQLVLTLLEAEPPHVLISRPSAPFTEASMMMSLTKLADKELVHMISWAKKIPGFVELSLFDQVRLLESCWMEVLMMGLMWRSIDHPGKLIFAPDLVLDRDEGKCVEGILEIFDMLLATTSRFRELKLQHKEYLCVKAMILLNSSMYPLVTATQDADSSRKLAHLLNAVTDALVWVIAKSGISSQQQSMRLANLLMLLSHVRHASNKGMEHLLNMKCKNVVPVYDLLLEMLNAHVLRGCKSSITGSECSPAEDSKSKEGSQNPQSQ
Estrogen receptor (Homo sapiens), sequence (P03372 whole entry, looked up): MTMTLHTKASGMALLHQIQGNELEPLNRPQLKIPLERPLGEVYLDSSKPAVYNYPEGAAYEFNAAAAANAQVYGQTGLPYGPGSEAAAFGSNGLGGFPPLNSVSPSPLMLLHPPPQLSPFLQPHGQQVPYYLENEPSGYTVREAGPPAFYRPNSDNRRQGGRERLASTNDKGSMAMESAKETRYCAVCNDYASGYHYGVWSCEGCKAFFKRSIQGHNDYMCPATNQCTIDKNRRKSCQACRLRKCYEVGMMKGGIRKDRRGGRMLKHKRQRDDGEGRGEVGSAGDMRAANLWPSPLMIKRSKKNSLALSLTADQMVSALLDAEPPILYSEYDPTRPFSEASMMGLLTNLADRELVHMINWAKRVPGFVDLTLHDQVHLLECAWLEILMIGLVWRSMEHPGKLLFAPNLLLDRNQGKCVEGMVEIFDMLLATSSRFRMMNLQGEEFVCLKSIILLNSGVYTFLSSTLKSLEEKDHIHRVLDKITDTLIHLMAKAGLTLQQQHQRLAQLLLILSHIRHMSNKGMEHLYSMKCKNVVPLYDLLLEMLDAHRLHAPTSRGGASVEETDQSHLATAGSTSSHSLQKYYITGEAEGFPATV
Thyrotropin receptor (Homo sapiens), sequence (P16473 whole entry, looked up): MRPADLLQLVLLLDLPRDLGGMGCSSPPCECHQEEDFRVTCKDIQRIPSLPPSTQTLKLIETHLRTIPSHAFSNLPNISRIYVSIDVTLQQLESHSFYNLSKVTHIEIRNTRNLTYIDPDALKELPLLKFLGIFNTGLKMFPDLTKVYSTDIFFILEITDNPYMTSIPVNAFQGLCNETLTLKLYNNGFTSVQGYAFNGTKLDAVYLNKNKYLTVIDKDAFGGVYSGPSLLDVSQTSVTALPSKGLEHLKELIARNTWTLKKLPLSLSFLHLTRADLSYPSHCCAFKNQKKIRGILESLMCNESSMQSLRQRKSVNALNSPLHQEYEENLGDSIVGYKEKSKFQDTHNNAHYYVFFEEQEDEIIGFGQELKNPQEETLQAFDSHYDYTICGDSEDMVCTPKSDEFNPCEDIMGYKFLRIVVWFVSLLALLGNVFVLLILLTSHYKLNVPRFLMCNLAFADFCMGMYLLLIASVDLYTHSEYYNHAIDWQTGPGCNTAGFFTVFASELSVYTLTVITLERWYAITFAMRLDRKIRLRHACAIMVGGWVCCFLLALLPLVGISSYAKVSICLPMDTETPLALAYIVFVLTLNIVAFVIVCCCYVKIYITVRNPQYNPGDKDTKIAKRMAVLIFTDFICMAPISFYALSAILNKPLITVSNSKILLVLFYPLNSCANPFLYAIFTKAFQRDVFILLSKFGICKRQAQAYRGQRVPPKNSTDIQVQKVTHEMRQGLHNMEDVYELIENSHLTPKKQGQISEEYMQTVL

CC(=O)Nc1ccc(CC(=O)O)cc1
inactive: [1] | [2] | [3] | [4] | [5] | [6] | [7] | [8] | [9] | [10] | [11] | [12] | [13] | [14] | [15] | [16]

Cc1ccncc1
inactive: [1] | [2] | [3] | [5] | [17] | [6] | [7] | [8] | [9] | [18] | [19] | [10] | [11] | [12] | [13] | [14] | [15] | [16]

CCCN(CCC)C(=O)SCC
inactive: [1] | [2] | [20] | [3] | [5] | [6] | [7] | [8] | [9] | [18] | [19] | [10] | [11] | [12] | [13] | [14] | [15] | [16]

C1CCCNCC1
inactive: [1] | [2] | [3] | [5] | [17] | [6] | [7] | [8] | [9] | [18] | [10] | [11] | [12] | [13] | [14] | [15] | [16]

CCCCC(CC)COC(=O)c1ccc(C(=O)OCC(CC)CCCC)cc1 (configuration not stated)
inactive: [1] | [2] | [20] | [5] | [17] | [6] | [7] | [8] | [9] | [10] | [11] | [12] | [16]

CCCCCCCCO
inactive: [1] | [2] | [3] | [5] | [17] | [6] | [7] | [8] | [9] | [18] | [10] | [11] | [12] | [13] | [14] | [15] | [16]

O=C1C(N(CO)C(=O)NCO)N(CO)C(=O)N1CO (configuration not stated)
inactive: [1] | [2] | [3] | [5] | [17] | [6] | [7] | [8] | [9] | [18] | [10] | [11] | [12] | [13] | [14] | [15] | [16]

N[C@@H](Cc1cc(I)c(Oc2ccc(O)c(I)c2)c(I)c1)C(=O)O
inactive: [1] | [2] | [3] | [4] | [5] | [17] | [6] | [7] | [8] | [9] | [10] | [11] | [12] | [13] | [15] | [16]
